Seven molecules from PubChem BioAssay can be followed below.

A short description of experiment [1]: inhibitors of TNFa-induced NFkB p65 translocation, primary screen, imaging, HUVEC, MLSMR starter and 10KST1 sets (AID 438;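 active = inhibition above 20% together with a positive visual image hit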;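 note: compound added about 3h40 before a 20 min TNFalpha stimulation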;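 for inhibition: signal is the nuclear over cytoplasmic p65 intensity ratio per well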). To be noted: HUVEC TNFa-induced p65 nuclear translocation; cell count: measured here: nuclei count (cytotoxicity indicator), at 2.08 µM unless noted; inhibition: at 2 µM, stronger effect = higher value unless noted.
The nature of experiment [2]: endothelial E-selectin expression blockers – imaging, HUVEC, immunofluorescence, MLSMR starter and 10KST1 sets, primary screen (AID 487;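 active = visually confirmed hit in the image check and inhibition above 20%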;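 for inhibition: signal is fraction of cell area covered by stained E-selectin grains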;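 for nuclei count: 100% = median nuclei count of all wells on the same plate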). The settings on record: HUVEC TNFalpha-induced E-selectin immunofluorescence imaging, at 2 µM; inhibition: stronger effect = higher value; nuclei count: measured here: cell number, toxicity.
Experiment [3] in a line: Primary imaging screen for DUSP6 inhibitors that restore phospho-Erk in transfected HeLa cells, chemical complementation (AID 609;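 active = compounds giving at least 50% inhibition in the cell-based MKP-3 phosphatase rescue imaging test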;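 for inhibition: phospho-Erk level distribution per well compared with pooled transfected vehicle control wells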). The settings on record: HeLa MKP-3 transfected, phospho-Erk imaging KS statistic, at 10 µM.
The target in experiment [4] is Dual specificity protein phosphatase 6 (Homo sapiens) (UniProt Q16828). The description is as above. The settings on record: HeLa MKP-3 transfected, phospho-Erk imaging KS statistic, at 10 µM, stronger effect = higher value.
Chain of Dual specificity protein phosphatase 6 (Homo sapiens) (Q16828 whole entry, looked up): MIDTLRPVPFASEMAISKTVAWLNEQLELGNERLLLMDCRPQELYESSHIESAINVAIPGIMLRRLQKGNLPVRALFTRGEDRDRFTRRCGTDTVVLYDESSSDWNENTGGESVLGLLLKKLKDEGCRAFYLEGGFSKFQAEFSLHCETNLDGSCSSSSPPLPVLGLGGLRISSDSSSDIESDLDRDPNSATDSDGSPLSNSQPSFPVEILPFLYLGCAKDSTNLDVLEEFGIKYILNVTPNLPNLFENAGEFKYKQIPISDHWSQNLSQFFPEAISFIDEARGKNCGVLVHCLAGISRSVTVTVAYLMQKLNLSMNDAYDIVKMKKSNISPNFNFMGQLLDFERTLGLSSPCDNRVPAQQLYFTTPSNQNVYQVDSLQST
Experiment [5] deals with Voltage-gated potassium channel subunit beta-2 (Rattus norvegicus) (UniProt P62483). The experiment can be described thus: inhibitors of rat Kvbeta2 reductase activity – biochemical, NADPH fluorescence, primary screen (AID 622;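 active = fluorescence slope higher than the sample average by over 3 SD, cut at about -0.22 in these data, passing the limit was not always enough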;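 note: slope of raw intensity against log time taken from 70 to 1610 s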). To be noted: recombinant KvBeta, 4-cyanobenzaldehyde reduction, at 10 µM, stronger effect = higher value.
Chain of Voltage-gated potassium channel subunit beta-2 (Rattus norvegicus) (P62483 whole entry, looked up): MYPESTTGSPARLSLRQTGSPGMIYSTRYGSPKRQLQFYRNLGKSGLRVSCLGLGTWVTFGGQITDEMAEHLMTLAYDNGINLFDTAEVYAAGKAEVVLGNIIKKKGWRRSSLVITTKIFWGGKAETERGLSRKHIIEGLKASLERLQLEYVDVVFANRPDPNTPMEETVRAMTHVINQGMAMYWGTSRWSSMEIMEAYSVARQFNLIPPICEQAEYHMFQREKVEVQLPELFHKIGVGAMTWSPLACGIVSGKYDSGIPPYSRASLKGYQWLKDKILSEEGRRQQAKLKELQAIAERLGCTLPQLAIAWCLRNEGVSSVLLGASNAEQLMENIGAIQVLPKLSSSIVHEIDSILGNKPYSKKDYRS
Experiment [6] has the same target. Put plainly: enhancers of rat Kvbeta2 NADPH turnover – biochemical, NADPH fluorescence, primary screen (AID 623).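 Note: fluorescence intensity change per second fitted from 20 to 320 s.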 To be noted: Recombinant KvBeta, NADPH fluorescence decrease slope, 10 min; at 10 µM; stronger effect = lower value.
In experiment [7] the target is Muscarinic acetylcholine receptor M4 (Homo sapiens) (UniProt P08173). The experiment can be described thus: M4-linked GIRK flux change, two-sided – cell-based, HEK293 M4/GIRK, thallium flux, BTC-AM, M4 allosteric agonist project, primary screen (AID 625;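 active = fluorescence slope after compound addition differing from the mean of all tested samples at 99.7% confidence, mostly higher but some lower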;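 note: thallium influx through GIRK channels coupled to M4 in HEK293 cells with BTC-AM dye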). The settings on record: at 10 µM, actives lie on both sides.
Chain of Muscarinic acetylcholine receptor M4 (Homo sapiens) (P08173 whole entry, looked up): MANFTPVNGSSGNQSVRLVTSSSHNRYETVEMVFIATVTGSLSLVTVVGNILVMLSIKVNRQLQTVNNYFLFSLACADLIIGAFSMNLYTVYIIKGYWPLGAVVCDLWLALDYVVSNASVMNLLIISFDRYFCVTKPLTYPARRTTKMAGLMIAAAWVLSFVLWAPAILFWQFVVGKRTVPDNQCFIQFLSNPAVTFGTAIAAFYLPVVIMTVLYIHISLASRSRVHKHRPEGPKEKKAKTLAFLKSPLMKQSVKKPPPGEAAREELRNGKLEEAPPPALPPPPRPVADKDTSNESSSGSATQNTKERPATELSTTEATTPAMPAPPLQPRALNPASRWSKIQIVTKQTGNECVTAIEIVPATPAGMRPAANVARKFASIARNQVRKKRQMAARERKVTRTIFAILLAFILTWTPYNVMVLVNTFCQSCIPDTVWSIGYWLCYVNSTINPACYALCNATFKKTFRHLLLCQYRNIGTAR
The nature of experiment [8]: inhibitors of larval lipid processing in zebrafish, primary screen, whole organism, PED6 fluorescence, gall bladder and intestine (AID 686;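 active = a full or partial loss of lipid-probe fluorescence in the fish gall bladder, intestine or both, judged by eye; inactive = no fluorescence loss, or compound toxic to the fish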;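 note: larvae 5 to 7 days old with five fish per well; signal comes from phospholipase A2 cleavage of quenched PED6 carried via bile; overnight exposure to compound and PED6 before scoring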). The settings on record: Zebrafish larvae PED6 lipid processing, fluorescence scoring.
Experiment [9] is described as follows: loss of swimming-algae plug formation – whole organism, Chlamydomonas reinhardtii, WT vs cilia-less mutant, absorbance, 96-well, primary screen (AID 463189;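 active = inhibition at or above 50% relative to wild type and mutant plate controls; inactive = inhibition below 50%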;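 note: 0% = wild type cc124 cells in DMSO and 100% = ciliumless bld1 mutant cells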). The settings on record: Chlamydomonas reinhardtii gravitaxis, OD600 absorbance, 2 days; at 10 µM; stronger effect = higher value.
Experiment [10] is described as follows: reduction of polyQ htt aggregates in cells – imaging, exon1htt(103Q)mCFP cells, high-content imaging, primary screen (AID 483;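 active = visual image review flags a hit and inhibition of aggregation exceeds 20%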;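 note: compound exposure lasted 3 days before fixation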;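 for nuclei count: percent of the per-plate median nuclei count of sample wells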). To be noted: exon1htt(103Q)mCFP cell line, aggregate imaging, at 2 µM; inhibition of aggregation: stronger effect = higher value; nuclei count: measured here: cell count, toxicity.
Experiment [11] has as its target Alpha-2C adrenergic receptor (Homo sapiens) (UniProt P18825). The experiment can be described thus: compounds altering alpha2C-coupled GIRK flux – cell-based, HEK293 alpha2C/GIRK1/2, thallium flux, primary screen (AID 624;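 active = fluorescence slope after compound addition differing from the mean of all screened samples at 99.7% confidence, in either direction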;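 note: slope of fluorescence ratio to pre-addition baseline per second over 15 to 24 s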). To be noted: thallium flux BTC fluorescence, at 10 µM, actives lie on both sides.
The nature of experiment [12]: blockers of RIG-like receptor reporter activation – cell-based, Sendai virus stimulus, luciferase, 10K MLSCN set, TLR/RLR signaling modifier project, primary screen (AID 602276;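 active = inhibition at or above 50% at 10 µM; inactive = inhibition below 50%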;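 note: firefly luciferase from ISG56 promoter only with Renilla not read in this screen; 0% = Sendai virus plus DMSO and 100% = medium plus DMSO without virus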). The settings on record: HEK293 RL24 IRF3 luciferase reporter, at 10 µM, stronger effect = higher value. Background: In a reporter assay the amount or activity of a reporter protein is the signal.
Experiment [13] is described as follows: TLR3 IRF3 reporter activation blockers – cell-based, poly I:C stimulus, luciferase, 10K MLSCN set, primary screen (AID 602277;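 active = inhibition of the reporter signal at or above 50%; inactive = inhibition below 50%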). The settings on record: HEK293-TLR3 RL24 IRF3 luciferase reporter, at 10 µM, stronger effect = higher value.
The mark [14] stands for this setting: measured here: cell density z-score.
Setting [15] is: measured here: nuclear c-Myc green intensity z-score.
Setting [16] is: measured here: nuclear pErk red intensity z-score, stronger effect = higher value.

The structures appear in SMILES notation. Activity calls are given as the source filed them.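 Rule for the calls, unless noted: active = NADPH fluorescence slope more negative than the mean of all samples by about 3 SD, 99.7% confidence; inactive = the rest.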

Chain of Alpha-2C adrenergic receptor (Homo sapiens) (P18825 whole entry, looked up): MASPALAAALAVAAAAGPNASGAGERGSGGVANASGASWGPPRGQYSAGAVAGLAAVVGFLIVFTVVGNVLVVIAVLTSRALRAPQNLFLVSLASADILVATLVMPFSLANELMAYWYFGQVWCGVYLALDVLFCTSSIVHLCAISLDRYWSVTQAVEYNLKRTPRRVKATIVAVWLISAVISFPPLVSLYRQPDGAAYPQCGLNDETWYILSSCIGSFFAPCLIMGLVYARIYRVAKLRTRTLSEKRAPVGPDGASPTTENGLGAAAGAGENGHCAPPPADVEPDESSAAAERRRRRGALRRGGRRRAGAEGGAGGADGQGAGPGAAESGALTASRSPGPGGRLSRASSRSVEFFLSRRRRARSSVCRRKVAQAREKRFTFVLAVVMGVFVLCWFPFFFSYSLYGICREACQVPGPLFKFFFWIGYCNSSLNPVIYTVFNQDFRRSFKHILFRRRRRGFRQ

`CCCC12CN3CN(C1)CC(CCC)(C3)C2O` (centres undefined) returned a cell count in [1] of 527. The inhibition (usually the change of the read-out against control, counted positive when it falls) was 5.6% (inactive) in experiment [1], -164% (inactive) in [2], 7.42% (inactive) in experiment [4] and -2.85% (inactive) in experiment [9]. The molecule further had a nuclei count in experiment [2] of 146%. The z-score in experiment [3] (setting [14]) is 0.514; in experiment [3] (setting [15]), 1.99; in [3] (setting [16]), -1.5. Besides, the figures for the fluorescence slope in experiment [5] and in experiment [7] were -0.474 (inactive) and 0.00532 (inactive), respectively. For the same molecule, the NADPH fluorescence slope in [6] is -0.000119 (inactive). Further, the outcome in experiment [8] was inactive.

In experiment [1], `CCn1c(O)c(C(=O)CC2NCCc3ccccc32)c(=O)n(CC)c1=S` (centres undefined) gave a cell count of 494. Also, the inhibition was -7.2% (inactive) in [1], -84.9% (inactive) in experiment [2], 3.97% (inactive) in experiment [4] and -9.64% (inactive) in experiment [9]. The same molecule yielded a nuclei count in [2] of 120%. For the same molecule, the results for the z-score in experiment [3] (setting [14]), in experiment [3] (setting [15]) and in [3] (setting [16]) were -1.06, -1.07 and 1.31, respectively. In addition, the fluorescence slope was -0.399 (inactive) in [5] and 0.00707 (inactive) in [7]. Moreover, the NADPH fluorescence slope in experiment [6] was -1.1e-05 (inactive). The result in experiment [8] was inactive.

For `CC1(C)NCCN2C(=O)CSC21` (centres undefined), the cell count in experiment [1] amounted to 652. The inhibition in experiment [1] is -12.6% (inactive); in experiment [2], -216% (inactive); in experiment [4], 4.72% (inactive); in experiment [9], 9.56% (inactive). In [2], the nuclei count turned out to be 158%. Besides, the z-score is 0.771 in experiment [3] (setting [14]), 0.411 in experiment [3] (setting [15]) and 0.0731 in [3] (setting [16]). The fluorescence slope was -0.493 (inactive) in experiment [5] and 0.00571 (inactive) in experiment [7]. Moreover, the NADPH fluorescence slope in [6] is -5.8e-05 (inactive). Moreover, in experiment [8], the result was inactive.

In [1], `Cc1c(N=Cc2c(O)n(Cc3ccco3)c(=O)[nH]c2=O)c(=O)n(-c2ccccc2)n1C` had a cell count of 591. Further, the inhibition in experiment [1] is -1.8% (inactive); in experiment [2], -156% (inactive); in experiment [4] it was 11.4% (inactive); in experiment [9], 11.7% (inactive). Besides, the nuclei count in experiment [2] was determined as 133%. In addition, the z-score was 0.39 in [3] (setting [14]), 0.06 in [3] (setting [15]) and -0.372 in [3] (setting [16]). In addition, the fluorescence slope in experiment [5] was -0.492 (inactive); in experiment [7], 0.00411 (inactive). Also, the NADPH fluorescence slope in [6] is -0.000124 (inactive). Moreover, the result in experiment [8] was inactive.

Take `O=C(CN1CCN(CCO)CC1)Nc1ccc(Cl)cc1C(=O)c1ccccc1`: in experiment [1], the cell count worked out at 431. Moreover, the inhibition in experiment [1] is -4% (inactive); in experiment [2], -88.6% (inactive); in [4], 11.9% (inactive); in experiment [9], 12% (inactive). This molecule also displayed a nuclei count in [2] of 154%. Besides, the z-score is 0.92 in [3] (setting [14]), -0.897 in experiment [3] (setting [15]) and 0.82 in experiment [3] (setting [16]). Further, the fluorescence slope is -0.465 (inactive) in [5] and 0.00435 (inactive) in experiment [7]. Besides, the NADPH fluorescence slope in [6] was -0.000121 (inactive). Besides, the molecule was classed as inactive in experiment [8].

As for `Cc1ccc(C2SCC(=O)Nc3c2c(=O)[nH]n3C2CCOC(C)(C)C2)cc1` (centres undefined), the cell count in experiment [1] came out at 378. Moreover, the inhibition in experiment [1] is -0.6% (inactive); in experiment [2], -20.4% (inactive); in experiment [12], 18% (inactive); in experiment [13] it was 29.8% (inactive). For the same molecule, in [10], the inhibition of aggregation was -18.2% (inactive). For the same molecule, the figures for the nuclei count in experiment [10] and in experiment [2] were 128% and 111%, respectively. Moreover, in [5], the fluorescence slope was -0.37 (inactive). In experiment [6], the NADPH fluorescence slope was -3.9e-05 (inactive). In addition, in experiment [11], the slope was 0.00325 (inactive).

In the case of `CC1CN=C(Nc2ccc(N(C)C)cc2)S1` (centres undefined), in experiment [1], the cell count is 666. Further, the inhibition is 0.8% (inactive) in experiment [1], -22.4% (inactive) in [2], 3.49% (inactive) in experiment [4] and 9.45% (inactive) in experiment [9]. In addition, the nuclei count in experiment [2] came to 136%. Besides, the z-score in [3] (setting [14]) was -0.332; in experiment [3] (setting [15]), 0.426; in experiment [3] (setting [16]), -0.395. In addition, the fluorescence slope is -0.464 (inactive) in experiment [5] and 0.00379 (inactive) in experiment [7]. Also, in experiment [6], the NADPH fluorescence slope is -5.1e-05 (inactive). Moreover, the molecule was called inactive in experiment [8].
